Assay outcomes as filed in PubChem.
Only some compounds are listed: those with a hit (about 3.5% of all), similar ones and a draw of the others.
mHTT CaM bind = mutant huntingtin-calmodulin interaction inhibitors – biochemical, AlphaScreen, primary screen; inhibition, % at 15 µM; P42858; 190,000 tested, 3.6% active; AID 1671202, 2021; AlphaScreen His-mHTT/GST-CaM binding, luminescence;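 note: 0% = both proteins with DMSO and 100% = one protein alone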
Pf apPOL block = Pf-apPOL inhibitors, biochemical, fluorescence; Plasmodium falciparum apicoplast DNA polymerase (apPOL); Recombinant Pf-apPOL, molecular beacon fluorescence, 1.5 h; inhibition, % at 10 µM; 210,000 tested, 0.25% active
Numbers without * were called inactive. Cut-off read from the data, not from the text of the source: active = inhibition above about 50%; inactive = the rest.

Screening CCc1ccc(NS(=O)(=O)c2cc3c(s2)CCN(C(C)=O)C3)cc1 returned mHTT CaM bind 4 and Pf apPOL block 0.
For O=C(NCc1ccccc1Cl)c1ccc2c(c1)ncn2C1CCCC1 the results were mHTT CaM bind 3 and Pf apPOL block -8.
Screening O=C1CC(NCc2ccco2)C(=O)N1c1ccc(I)cc1 (stereo not drawn) returned mHTT CaM bind -2 and Pf apPOL block 1.
`Cc1ccc(S(=O)(=O)N2CC3CN(C(=O)COCc4ccccc4)CC(C2)O3)cc1` gave mHTT CaM bind 15 and Pf apPOL block -7.
`O=c1[nH]c2ccc(Br)cc2c(-c2ccccc2)c1C1=NOC(c2ccccc2)C1` (stereo not drawn) gave mHTT CaM bind 15 and Pf apPOL block 0.
O=S(=O)(Nc1ccc(Nc2ccccc2)cc1)c1ccc(F)cc1 was read as mHTT CaM bind 69* and Pf apPOL block -3.
For CCc1ccc(CN2CCc3nc(N4CCN(CC)CC4)ncc3C2)cc1 the results were mHTT CaM bind 34 and Pf apPOL block 0.
NC(=O)C1CCN(CC(=O)N2N=C(c3ccc(F)cc3)CC2c2ccccc2)CC1 (stereo not drawn) was read as mHTT CaM bind 16 and Pf apPOL block 4.
`CC1CCCC(C)N1CC(O)COc1ccc(C23CC4CC(CC(C4)C2)C3)cc1` (stereo not drawn) gave mHTT CaM bind 100* and Pf apPOL block 0.
Screening Cc1ccccc1CNc1ccc2c(c1)OCO2 returned mHTT CaM bind 91* and Pf apPOL block 6.
Screening O=C(Nc1ccc2c(N3CCOCC3)ncnc2c1)c1cccc(Cl)c1 returned mHTT CaM bind 88* and Pf apPOL block -11.
Screening NNC(=O)c1ccc2c(c1)CN(c1ccc(F)cc1)C2 returned mHTT CaM bind 28 and Pf apPOL block -8.
`CC(=O)n1c2c(c3ccccc31)OC(N)=C(C#N)C2c1ccc(C(C)C)cc1` (stereo not drawn) gave mHTT CaM bind 50* and Pf apPOL block 4.
O=C(Oc1ccc2c(c1)OC(=Cc1ccco1)C2=O)c1cccs1 was read as mHTT CaM bind 58* and Pf apPOL block 36.
Screening Nc1nc[nH]c(=O)c1[N+](=O)[O-] returned mHTT CaM bind -6 and Pf apPOL block -3.
Screening O=C(Cn1ccc2ccccc21)NCC1CCCO1 (stereo not drawn) returned mHTT CaM bind -16 and Pf apPOL block -1.
Screening C#CCSc1ccccc1C(=O)O returned mHTT CaM bind -7 and Pf apPOL block -4.
For COc1ccc(C2=NN(CN3C(=O)C(=O)c4ccccc43)C(c3cccc([N+](=O)[O-])c3)C2)cc1 (stereo not drawn) the results were mHTT CaM bind 96* and Pf apPOL block -3.
`CC1(C)CC(=O)C2=C(C1)N(c1cccc(C(F)(F)F)c1)C(N)=C(C#N)C2c1ccsc1` (stereo not drawn) gave mHTT CaM bind 24 and Pf apPOL block -2.
Screening COc1ccc(C(O)=C2C(=O)C(=O)N(CCN(C)C)C2c2ccccc2)cc1Cl (stereo not drawn) returned mHTT CaM bind 1 and Pf apPOL block -4.
For COc1cccc(/C=c2\sc3n(c2=O)C(N)=C(C#N)C(c2cccc(OC)c2)C=3C#N)c1 (stereo not drawn) the results were mHTT CaM bind 2 and Pf apPOL block 1.
`COc1ccc(CN2CCOCC2)cc1O` gave mHTT CaM bind -1 and Pf apPOL block -10.
For O=C(NC1CC1)c1nc(N2CCCCCC2)c2oc3ccccc3c2n1 the results were mHTT CaM bind 52* and Pf apPOL block -9.
`Cc1ccc2c(c1)N(c1ccc3c(c1)CCC3)C=C(C#N)S2(=O)=O` gave mHTT CaM bind -10 and Pf apPOL block -2.
COc1ccccc1-n1cnc2cc(NC(=O)c3cc(OC)c(OC)c(OC)c3)ccc21 was read as mHTT CaM bind 21 and Pf apPOL block -2.
`Cc1ccc(S(=O)(=O)Nc2cc(S(=O)(=O)O)c(N)c3c2C(=O)c2ccccc2C3=O)cc1` gave mHTT CaM bind 79* and Pf apPOL block 3.
`O=[N+]([O-])c1ccc(NC(c2ccco2)c2ccc3cccnc3c2O)cc1` (stereo not drawn) gave mHTT CaM bind 100* and Pf apPOL block -5.
`OC(COCc1ccccc1)Cn1cnc2ccccc21` (stereo not drawn) gave mHTT CaM bind -9 and Pf apPOL block 3.
COc1ccc(OCCNC(C)(C)C)cc1 was read as mHTT CaM bind -5 and Pf apPOL block -1.
`CN(C)Cc1cc(Cl)ccc1O` gave mHTT CaM bind -3 and Pf apPOL block 2.
`O=C(Nc1nnc(-c2ccc(F)cc2)o1)c1ccc(S(=O)(=O)N2CCCc3ccccc32)cc1` gave mHTT CaM bind -5 and Pf apPOL block -72.
O=c1c([N+](=O)[O-])c(Cl)c2ccccc2n1-c1ccccc1 was read as mHTT CaM bind 100* and Pf apPOL block -2.
